This excerpt belongs to a sample that is enriched for hits.
GluA2 TARP mod – GluA2-stargazin AMPA receptor complex modulation; O88602+P19491; HEK293 GluA2+stargazin, membrane potential dye (FDSS), glutamate EC50; hits were called plate by plate, in both directions; calls only at 30 µM; 40,000 compounds, 3.5% hits;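 active = any of four per-well response measures lying three or more SD from its plate-wide compound average, in either direction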
GIRK2 act – Activators of human GIRK2-containing channels. HEK293 GIRK2/NPY4 cells, thallium flux fluorescence. P48051. AID 1259324. activation (% efficacy), % for hits at 37.5 µM. 34,000 tested, under 10 active;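 active = primary screen hit, no activity in plain HEK293 cells, and in GIRK2-only cells above 5% efficacy rising with concentration; inactive = the rest, including fluorescent compounds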;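 also: efficacy is normalized control-subtracted fluorescence 15 s after thallium addition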
Target sequence (P48051 whole entry, looked up): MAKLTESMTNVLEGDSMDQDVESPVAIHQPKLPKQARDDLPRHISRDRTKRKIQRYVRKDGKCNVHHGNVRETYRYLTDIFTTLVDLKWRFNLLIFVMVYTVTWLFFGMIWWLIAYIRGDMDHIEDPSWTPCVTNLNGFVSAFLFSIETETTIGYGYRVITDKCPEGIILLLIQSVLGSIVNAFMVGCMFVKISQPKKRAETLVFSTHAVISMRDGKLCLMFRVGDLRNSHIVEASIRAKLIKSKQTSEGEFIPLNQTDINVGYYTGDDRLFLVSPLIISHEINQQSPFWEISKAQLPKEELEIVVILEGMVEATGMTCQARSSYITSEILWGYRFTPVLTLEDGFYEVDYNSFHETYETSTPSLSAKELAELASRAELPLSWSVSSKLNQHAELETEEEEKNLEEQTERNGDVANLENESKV
The depositor's hits bear a star; i = inactive; . = no result shown; + = active, no number.

SMILES	GluA2 TARP mod	GIRK2 act
O=C(CSc1nc(-c2ccco2)cc(C(F)(F)F)n1)N1CCCCCC1	+	.
O=C(Nc1nc(-c2ccncc2)cs1)C1CCN(S(=O)(=O)c2cccs2)CC1	+	.
O=C(Nc1ccc(Cl)c(C(F)(F)F)c1)N1CCN(c2cc(-n3cccn3)ncn2)CC1	i	i
COc1ccc(C(=O)Nc2cc3c4c(c2)CCN4C(=O)CC3)cc1	+	i
COc1cccc(N2C(=O)/C(=C/c3cccnc3)SC2=S)c1	i	.
CN1C(=O)C(=C2C=C(c3ccccc3)N(Cc3ccco3)C3=C2CCCC3)C(=O)N(C)C1=O	+	.
Cc1nc2c(c(=O)c3ccccc3n2C)c(=O)n1-c1ccccc1	i	.
CCc1cccc2sc(N(Cc3ccncc3)C(=O)c3ccc(C#N)cc3)nc12	+	i
O=C(NCCC(c1ccccc1)c1ccccc1)C(=O)Nc1ccc(F)c([N+](=O)[O-])c1	i	i
O=C(CS(=O)c1ccc(C(F)(F)F)cc1[N+](=O)[O-])Oc1ccc(Br)cc1 (stereo not drawn)	i	.
Cc1cc(C)c2c(n1)nn1c(NCCCN(C)C)cc(C)nc21	+	i
O=C(NCC(F)(F)F)C1CCN(C(=O)COc2ccccc2)CC1	.	i
O=S(=O)(NC1(c2nc(-c3cnccn3)no2)CCCCC1)c1ccc(F)c(Cl)c1	+	i
COc1ccccc1C1(CNC(=O)Nc2cccc(C(F)(F)F)c2)CCOCC1	i	i
CC(C)c1ccc2c(c1)sc(=NC(=O)c1ccn(C)n1)n2C	i	i
CCC(=O)Nc1nc2ccc([N+](=O)[O-])cc2s1	+	i
COC(=O)c1ccc2c(=O)n(Cc3ccc(C(=O)NC4CCCC4)cc3)c(=S)[nH]c2c1	i	i
O=C(c1cc2ccccc2o1)N(C(=O)N1CCCCC1)c1ccc(Cl)cc1	i	.
CCCOc1ccc(S(=O)(=O)NCC2CCN(C3CCCC3)CC2)cc1	+	i
Cc1ccc(CNC(=O)Cn2cnc(C(C)C)cc2=O)cc1	+	i
Cn1ccc(C(=O)N(CCN2CCOCC2)c2nc3ccccc3s2)n1	+	i
CCS(=O)(=O)c1ccc(CC(=O)N2CCN(c3nc4c(C)ccc(Cl)c4s3)CC2)cc1	+	.
Cn1c(=O)[nH]c(=O)c2c1nc(N1CCN(CC(N)=O)CC1)n2Cc1ccc(F)cc1	i	.
O=C(c1ccc(S(=O)(=O)N2CCOCC2)cc1)N(C(=O)N1CCCCC1)c1ccc(Cl)cc1	i	.
COC(=O)CCc1c(C)nn(C)c1C	i	i
SMILES	GluA2 TARP mod	GIRK2 act
Cc1ccccc1C(=O)N1CCC2(CC1)CC(=O)c1ccccc1O2	+	.
Cc1cc(N2CCC(Cc3ccccc3)CC2)nc(-n2cc([N+](=O)[O-])cn2)n1	i	i
CCOc1ccc2ccccc2c1C(=O)NCC(c1ccc(F)cc1)N1CCOCC1 (stereo not drawn)	+	.
O=c1ccc(-c2ccco2)nn1Cc1ccccc1F	i	i
CCCN1C(=O)NC2(CCN(C(=O)C3CCCCC3)CC2)C1=O	i	i
Cn1c(=O)c2c(nc(N3CCCCCC3)n2CC(O)COc2ccccc2)n(C)c1=O (stereo not drawn)	i	.
C=CCN1CC(c2nc3ccccc3n2Cc2ccc3ccccc3c2)CC1=O (stereo not drawn)	i	.
Cc1ccc(-c2ccc(N3CCN(C(=O)Cc4cccs4)CC3)nn2)cc1	i	i
O=C(NCc1cccs1)NCC(O)c1ccc(C(F)(F)F)cc1 (stereo not drawn)	i	.
CCCc1c(C(=O)NC2CCCC2)nnn1-c1ccc(Cl)cc1	+	i
CCN1CCN(c2nc3c(c(=O)[nH]c(=O)n3C)n2CC(O)COc2ccc(Cl)cc2)CC1 (stereo not drawn)	+	.
CC(C(=O)N1CCCC1)c1ccc([N+](=O)[O-])cc1 (stereo not drawn)	i	.
COc1ccc(Cl)cc1C(=O)Nc1ccc(N2CCCCS2(=O)=O)cc1	i	.
CCc1cc2c(N3CCN(c4nc(C)cc(C)n4)CC3)ncnc2s1	i	.
Cc1cc(C)c2sc(NC(=O)c3ccnn3C)nc2c1	.	i
COc1ccccc1N1CC(C)Cn2c1nc1c2c(=O)n(Cc2cccc(C)c2)c(=O)n1C (stereo not drawn)	i	.
COC(=O)Nc1nc(CC(=O)NCCc2c[nH]c3ccccc23)cs1	.	i
CCOC(=O)c1ccc(N2C(=S)N(c3ccccc3)C3CS(=O)(=O)CC32)cc1 (stereo not drawn)	i	i
Cc1ccc(N2CCN(S(=O)(=O)c3cc(Br)c(C)cc3C)CC2)c(C)c1	i	.
Cc1cc(C)cc(OCCNC(=O)c2cccs2)c1	i	i
O=C(C1CCCCC1)N1CCC(c2nnc(-c3ccco3)o2)CC1	i	i
Cc1ccc(S(=O)(=O)NCC2CCN(C)CC2)c(C)c1	i	i
COC(=O)NCCc1nc2ccccc2n1Cc1c(F)cccc1Cl	+	.
CCc1ccc(NCc2cc3ccc(OC)cc3n(CC(=O)Nc3ccc(OC)cc3)c2=O)cc1	+	i
C=CCSc1nc(N2CCOCC2)c2c(c1C#N)CC(C)(C)OC2	i	.
SMILES	GluA2 TARP mod	GIRK2 act
O=C(Cc1cccs1)NNC(=O)c1cccn(Cc2ccc(Cl)c(Cl)c2)c1=O	+	i
CC(NS(C)(=O)=O)C(c1cccs1)N1CCN(c2ccccc2)CC1 (stereo not drawn)	i	i
Cc1cc(=O)n(CC(=O)Nc2cc(C(F)(F)F)ccc2Cl)cn1	i	i
NS(=O)(=O)c1ccc(NS(=O)(=O)c2ccc(NC(=O)C3CCCCC3)cc2)cc1	i	i
O=C(Nc1ccc2c(c1)CN(C(=O)c1ccco1)CC2)c1cnccn1	+	i
COc1ccc(C(=O)Nc2nnc(-c3cc(C)nn3C)o2)cc1OC	.	i
Cc1c(C)n2c3c(=O)n(C)c(=O)n(C)c3nc2n1CCCN1CCOCC1	+	i
O=C(c1cccc(N2CCCS2(=O)=O)c1)N1CCN(c2ccc(F)cc2)CC1	i	.
COc1cc(Br)cc(/C=C/c2ccc3cccc(O)c3n2)c1OC	i	.
O=C(Cn1nc(-c2cccnc2)ccc1=O)Nc1nc2ccccc2[nH]1	+	i
CCOc1cc(C(=O)NCC2COC3(CCCCC3)O2)cc(OCC)c1OCC (stereo not drawn)	i	i
CCC1(C)CC(CCN(Cc2ccco2)C(C)=O)(c2ccccc2)CCO1 (stereo not drawn)	i	.
O=S(=O)(c1ccc(Oc2ccccc2Cl)cc1)N1CCCCC1	i	.
COc1ccc(CCNC(=O)Cc2cc(-c3ccc(Cl)cc3)on2)cc1	i	i
O=C(Cc1ccc(NC(=O)CCCc2ccccc2)cc1)NCc1cccs1	i	i
O=C(O)CCN(CC(O)Cn1c2ccccc2c2ccccc21)S(=O)(=O)c1ccccc1 (stereo not drawn)	i	i
Cc1cnc2c(c1SCCN1CCCCC1)c(=O)n(C)c(=O)n2C	+	i
O=C(NC1CCCCC1)N1CCN(CCn2ccnc2)CC1	.	i
CCS(=O)(=O)c1cccc(C(=O)N(CCN2CCOCC2)c2nc3c(C)c(C)ccc3s2)c1	+	.
CN1C2=C(C(=O)CC(C)(C)C2)C(c2cc(Br)ccc2O)C2=C1CC(C)(C)CC2=O	+	.

Screens: PubChem, several laboratories
